Screens as filed in PubChem BioAssay.
PL biosyn Enam: animal cell phospholipid biosynthesis inhibition, Enamine screen | AID 1347385 | 0.4% of 20,000 active | ZR-82 CHO cells, pyrene fatty acid UV survival, CellTiter Blue; peroxisome-deficient CHO-K1 mutant line; plus DGAT-1, DGAT-2 and ACAT inhibitors | calls only at 10 µM;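 active means cell survival signal 2 SD away from solvent-only control wells, confirmed on one or two retests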;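 further: 3 h compound exposure then viability read about one day after UV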
* = called active by the depositor; i = inactive; + = active, no number. Only a selection was taken, and hits are over-represented in it overall.

SMILES	PL biosyn Enam
CC1(C)C2CC=C(/C=N/NC(=S)Nc3cccnc3)C1C2 (centres undefined)	i
Fc1cc(Cl)ccc1NC(=S)Nc1ccc(Cl)c(Cl)c1	+
COc1ccc2c(=O)c(-c3cscn3)c(C(F)(F)F)oc2c1	i
C=C(C)CNC(=S)N/N=C/C1=CCC2CC1C2(C)C (centres undefined)	i
CCN(CC)S(=O)(=O)c1ccc(N/N=C2\CCSc3ccc(F)cc32)nc1	i
CC1CCC(=NNC(=S)NCC2CCCO2)CC1 (centres undefined)	i
Cc1nn(CC(=O)N(C(C)C)C(C)C)c(C)c1S(=O)(=O)N(C)C	i
O=C1c2cccc3cccc(c23)N1CO	i
O=S(=O)(N/N=C/c1c[nH]c2ccccc12)c1ccc(Br)cc1	i
CC(C)c1cc(C(C)C)c(Sc2c(-c3ccccc3)nc3ncccn23)c(C(C)C)c1	i
C=CCNC(=S)Nc1ccc(F)c(Cl)c1	i
Nc1nc(SCc2cc([N+](=O)[O-])cc3c2OCOC3)nc(-c2ccncc2)n1	i
Cc1nc(N)sc1N=Nc1cccc2ccccc12	+
c1ccc2cc(OCc3nc4ccccc4s3)ccc2c1	+
CCN(CC)c1ccc(C2SCc3cc(C)c(C)cc3CS2)cc1	i
COc1ccc(C2C3=C(COC3=O)Nc3c2c(=O)n(C)c(=O)n3C)cc1OC (centres undefined)	i
O=[N+]([O-])c1cccc(-n2nncc2C23CC4CC(CC(C4)C2)C3)c1	i
S=C(NNc1ccnc2cc(Cl)ccc12)Nc1ccc(Cl)cc1	i
CCCCN(CCCC)[P+](Nc1n[nH]c(=O)[nH]c1=O)(N(CCCC)CCCC)N(CCCC)CCCC	+
O=C(CN1C(=O)C(=O)N(C2CCCC2)C1=O)NC1CCCCCC1	i
Cc1[nH]c2ccccc2c1N=Nc1ccc(SC(F)F)cc1	+
C=CCNC(=S)N/N=C1\CCc2ccccc21	i
Cc1cc(/C=N/N2CCOCC2)c(C)n1-c1ccc(I)cc1	i
CSC1=NC(c2ccc(Br)cc2)C2=C(N1)/C(=C/c1ccc(Br)cc1)CCC2 (centres undefined)	i
Cn1c(-c2ccccc2)c(/C=N/Nc2nncc3ccccc23)c2ccccc21	+
SMILES	PL biosyn Enam
CC1CN(CC(O)COCC2COc3ccccc3O2)CC(C)O1 (centres undefined)	i
CCOC(=O)c1c(N=CN(C)C)sc(C(=O)OC)c1C	i
C=CCNS(=O)(=O)c1ccc(OC)cc1	i
Clc1ccc(-c2nnc(SCc3nnc(-c4ccco4)o3)o2)cc1	i
CN1/C(=C\C=Nc2ccccc2N)C(C)(C)c2ccccc21	+
COc1cc(OC)cc(C(=O)/C=C2\NC(=O)CS2)c1	i
c1ccc(-c2nnc(-c3ccc4c(c3)OCO4)nc2-c2ccccc2)cc1	i
O=C(Cc1cccs1)Nc1nccs1	i
O=C(CSc1ncnc2sc3c(c12)CCC3)N1CCCC1	i
C(=N\N1CCN(C(c2ccccc2)c2ccccc2)CC1)/c1c(-c2ccccc2)nc2ccccn12	i
O=[N+]([O-])c1ccccc1S(=O)(=O)N1c2cccc3cccc(c23)S1(=O)=O	i
Cc1sc2ncnc(NCC(C)O)c2c1C (centres undefined)	i
Brc1ccc(/C=N/NC2=Nc3cccc4cccc2c34)cc1	i
CCOC(=O)c1sc(N=Nc2c(O)[nH]c(=S)[nH]c2=O)c(C(=O)OCC)c1C	i
CCN(CC)c1ccc(N=Nc2c(Br)cc([N+](=O)[O-])cc2Br)cc1	i
CC([O-])=Nc1c[n+](-c2ccccc2)no1	i
c1ccc(NNC2=Nc3cccc4cccc2c34)cc1	+
O=C(N1CCN(S(=O)(=O)c2cccs2)CC1)n1ccnc1	i
CCN1CCN(c2nc(C)nc3sc4c(c23)CCC4)CC1	i
CC1(C)C2CC=C(/C=N/NC(=S)NC3CCCCC3)C1C2 (centres undefined)	+
O=C(CSc1nnc(CN2CCCC2)o1)NC(=O)NCc1ccco1	i
FC(F)n1c(=S)n(C(F)F)c2ccccc21	i
O=[N+]([O-])c1ccc(N/N=C2\CCCCc3ccccc32)cc1	+
COc1ccccc1N=Nc1c(O)ccc2ccccc12	i
O=C(N=Nc1c(O)[nH]c2ccc(Br)cc12)C1CC1	i
SMILES	PL biosyn Enam
CN1/C(=C\P(=Nc2ccc([N+](=O)[O-])cc2)(c2ccccc2)c2ccccc2)C(C)(C)c2ccccc21	i
COCCN=c1scc(-c2ccc(OC(F)F)cc2)n1/N=C/C1CC2C=CC1C2 (centres undefined)	i
Cc1cc(COC(=O)c2cc3c(s2)CCC(C)C3)no1 (centres undefined)	i
O=C1N(c2ccc(Cl)cc2)C(c2ccc3c(c2)OCO3)C1(F)F (centres undefined)	i
CC(C)N=c1scc(-c2ccc(Cl)c(Cl)c2)n1/N=C/c1ccc2c(c1)OCCO2	i
CCN(CC)C(=O)CSc1ncnc2sc3c(c12)CCC3	i
CCc1noc(C)c1C(=O)OCC(=O)c1cc(C)n(C2CC2)c1C	i
Nc1nc(-c2ccccc2)c(N=Nc2ccc3c(c2)OCCO3)s1	+
CC(C)NC(=S)NN=C1CCC(C(C)(C)C)CC1 (centres undefined)	i
Cc1noc(C)c1COC(=O)/C(=C/c1cccs1)c1cccs1	i
OC(=Cc1ncnc2ccccc12)c1cc2ccccc2o1	i
CS(=O)(=O)N1CCCc2cc(-c3csc(N)n3)ccc21	i
CC(=O)c1sc2nc(CSc3nnc(C4CC4)o3)[nH]c(=O)c2c1C	i
Cc1cccc(N=Nc2c(C)nn(-c3ccccc3)c2N)c1C	i
Cc1nn(-c2ccccc2)c(N)c1N=Nc1ccc([N+](=O)[O-])c(C(F)(F)F)c1	+
Clc1ccccc1/C=N/NC1=Nc2cccc3cccc1c23	i
O=c1ccc2ccc(Oc3cnn(-c4nc5ccccc5[nH]4)c(=O)c3Cl)cc2o1	i
CCOC(=O)c1sc(N=Nc2[nH]c(C)c(C(=O)OCC)c2C)c(C(=O)OCC)c1C	+
FC(F)Sc1nc(-c2ccccc2)c(-c2ccccc2)n1C(F)F	i
O=C(CSc1nnnn1Cc1cccs1)N(C1CCCC1)C1CCS(=O)(=O)C1 (centres undefined)	i
Clc1ccc(/C=N/OCc2nnc(-c3ccccc3Br)o2)cc1Cl	i
CC[n+]1ccc(/C=C/c2ccc(N(C)C)cc2)cc1	+
O=c1c(C=Nc2ccccn2)c(C(F)(F)F)[nH]n1-c1ccccc1	i
c1ccc(N=Nc2ccc(-n3nncc3C34CC5CC(CC(C5)C3)C4)cc2)cc1	i
Cn1nc(Sc2ccc3c(c2)OCCO3)c(=O)n(C)c1=O	i
OCCSc1nc(CSc2ccc(Cl)cc2)nc2sc3c(c12)CCC3	i
CN(C)S(=O)(=O)c1ccc(Cl)c(N=Nc2sc(N)nc2-c2cc(F)ccc2F)c1	i
C(=N\n1c(-c2ccccc2)csc1=NCCc1ccccc1)/c1c[nH]c2ccccc12	+
Oc1c(Br)cc(/C=C/c2nc3ccccc3s2)cc1Br	i
S=C(N/N=C/c1cccs1)NC1CCCCC1	+
